# Data published in PubChem BioAssay (NCI).
# About 83,000 compounds went through this panel and 20% of them were active in at least one assay; those are over-represented in the sample as a whole.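 Assay: single dose, 48 h. Readout: percent growth (0 = no net growth; negative = cell death). Active: <10.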 Unmarked numbers belong to inactive results. Active and inactive are the calls of the source.
# How the values were obtained:
# Experiment in all cases: NCI-60 one-dose screen, 48 h (100 = growth as untreated, 0 = no growth, -100 = all killed)
# Details in all cases: 10 µM unless noted
# T-47D breast = test system: T-47D breast
# BT-549 breast = test system: BT-549 breast
# MDA-MB-435 melanoma = test system: MDA-MB-435 melanoma
# SW-620 colon = test system: SW-620 colon
# MCF7 breast = test system: MCF7 breast
# HCT-116 colon = test system: HCT-116 colon
# HCC-2998 colon = test system: HCC-2998 colon
# KM12 colon = test system: KM12 colon
# MDA-MB-468 breast = test system: MDA-MB-468 breast
SMILES,growth (T-47D breast),growth (BT-549 breast),growth (MDA-MB-435 melanoma),growth (SW-620 colon),growth (MCF7 breast),growth (HCT-116 colon),growth (HCC-2998 colon),growth (KM12 colon),growth (MDA-MB-468 breast)
O=C(CSc1nc2ccccc2c(=O)[nH]1)Nc1ccccc1C(=O)O,93.9%,103%,104%,130%,84.5%,107%,125%,100%,92.5%
Nc1nc(-c2ccccc2)c(N=Nc2ccc(Cl)cc2Cl)s1,25.4%,-47.2% (active),-51.7% (active),-59.7% (active),-28.9% (active),-80.6% (active),-87.7% (active),-70.8% (active),-63.3% (active)
CC(=O)Nc1ccc(S(=O)(=O)Nc2ccc(-c3ccc4c(c3)NC(=O)/C4=C\c3ccc[nH]3)cc2)cc1,20.7%,42.6%,99.7%,114%,14.4%,87.1%,96.9%,51.6%,-7.1% (active)
O=C1Nc2cc(-c3ccc(NS(=O)(=O)c4ccc([N+](=O)[O-])cc4)cc3)ccc2/C1=C/c1ccc[nH]1,15.9%,-23% (active),1.34% (active),6.1% (active),-23.6% (active),-48.6% (active),32.2%,27.5%,-29.6% (active)
CC1CCc2c(sc3nc(SCC(=O)c4cccc(Br)c4)n(-c4ccccc4)c(=O)c23)C1 (stereo unspecified),15.9%,78.5%,29.5%,28.5%,56.9%,2.87% (active),60.6%,89.6%,29.6%
COc1ccc(N=Nc2c(N)nn3c(-c4cc5ccccc5oc4=O)ccnc23)cc1,53.2%,29.5%,75.5%,31.3%,29%,37.9%,38.1%,51.1%,24.7%
COc1ccc(/C=C/C(=O)c2ccc(OC)c(S(N)(=O)=O)c2)c(C(F)(F)F)c1,29.3%,-78.9% (active),63.6%,7.45% (active),8.35% (active),-44.3% (active),-95.4% (active),6.97% (active),7.25% (active)
COc1ccc(-c2nc3ccc(-c4nnc(SCc5ccccc5)o4)cc3[nH]2)cc1OC,32.4%,49.7%,40%,15.9%,21.7%,8.42% (active),63.2%,61.2%,44.1%
Cc1ccc(C(=O)C[n+]2cccc3c4ccccc4ccc32)cc1,43.8%,20.8%,13.5%,19.5%,11.8%,11.8%,17.4%,25.7%,-10.3% (active)
COc1ccc2oc(=O)c(-c3csc(N/N=C(\C)c4cc(OC)c(OC)c(OC)c4)n3)cc2c1,65.7%,39%,99.2%,108%,79.8%,92.2%,112%,87.6%,79.9%
CN(C)c1nc(NCCNS(=O)(=O)c2ccc(C(=O)/C=C/c3ccc(C(F)(F)F)cc3)cc2)nc(N2CCOCC2)n1,-61.2% (active),-20.8% (active),-59.4% (active),-76.7% (active),-84.5% (active),-91.4% (active),-97.6% (active),-80.7% (active),-96.1% (active)
CN(C)c1nc(NCCNS(=O)(=O)c2ccc(C3=Nc4c(N)nc(N)nc4NC(c4ccc(C(F)(F)F)cc4)C3)cc2)nc(N2CCOCC2)n1 (stereo unspecified),24.7%,1.02% (active),44.3%,54.7%,21.8%,17.1%,27.3%,47.8%,5.66% (active)
Cc1ccc(-c2cc(-c3ccccc3)[nH]c(=O)c2C#N)cc1,73.5%,88.5%,107%,97.8%,75.1%,94.3%,114%,91.2%,89.4%
CC1=C(C)C(=O)C(NCCN2CCOCC2)=C(Br)C1=O,-58.6% (active),87.4%,-87.5% (active),32.7%,10.3%,-75.5% (active),101%,94.2%,-96.2% (active)
O=C(CSc1nc2ccccc2c(=O)[nH]1)NNC(=O)c1ccccc1Cl,92.4%,160%,101%,104%,93.4%,109%,113%,101%,137%
O=C(Cc1c(-c2ccccc2[N+](=O)[O-])n(-c2ncnc3c2c(-c2ccccc2)c(-c2ccccc2)n3Cc2ccccc2)[nH]c1=O)c1ccc(Cl)c(Cl)c1,6.14% (active),-17.2% (active),2.32% (active),31.3%,11.9%,13.7%,24.9%,15.7%,-23.5% (active)
COc1ccc(-n2c(NC(=O)N3CCN(C)CC3)c(C#N)c3ccccc32)cc1,55.2%,57.7%,71.7%,69.2%,35.5%,48%,89%,34.1%,38.3%
CCCCC[C@@H]1C/C=C(\C)[C@@H](O)C(C)(C)C(=O)[C@@H](C)/C=C(\C)[C@@H]2C[C@H](O)C[C@](O)(CC(=O)O1)O2,13.5%,18.8%,24%,47.3%,7.53% (active),43%,57.1%,44.6%,-21.2% (active)
COc1cncc(-c2ccc3ncnc(N4CCc5ccc(Cl)cc54)c3c2)c1,14.1%,-72.1% (active),53.6%,60.7%,-1.93% (active),-58% (active),16.9%,21.5%,-67.4% (active)
Clc1ccc(Nc2nnc(-c3c[nH]c4ccccc34)o2)cc1,42%,63.7%,25%,86.1%,38.3%,79.5%,74.5%,36%,-20.5% (active)
Cc1ccc(Cl)cc1NC(=O)N/C(N)=N/c1nc2ccccc2s1,32.4%,-7.19% (active),-63.9% (active),1.84% (active),4.25% (active),-51.9% (active),-14.8% (active),-28.7% (active),-30.1% (active)
Cc1ccc(C(=O)Nc2cc(-c3ccncc3)cc(C(F)(F)F)c2)cc1C#Cc1cnc2cccnn12,81.6%,86.8%,33.9%,30.7%,45.9%,23.4%,63.5%,36.2%,92.7%
C[C@@H]1CN(c2ccc3ncc(C#Cc4cncc(C(=O)Nc5ccc(CN6CCN(C)CC6)c(C(F)(F)F)c5)c4)n3n2)C[C@@H](C)O1,-62.6% (active),-75.4% (active),-96.4% (active),-84.2% (active),-93.1% (active),-23.5% (active),-97% (active),-66.6% (active),-95.1% (active)
CCC(=O)c1c2c(c3ccc4c5ccccc5ccc4n13)C(=O)c1ccccc1C2=O,87.2%,114%,-89.8% (active),88.5%,54%,92.6%,65.4%,68.9%,88.6%
COc1ccc2[nH]c(=O)c(CSc3ccccc3Nc3nccc(-c4ccc(C(F)(F)F)cc4)n3)cc2c1,11.3%,-10.4% (active),32.3%,17.5%,-17.5% (active),-8.91% (active),18.8%,29.2%,13.6%
COc1cc(C2CC(c3ccc(F)cc3)=Nc3c(N)nc(N)nc3N2)ccc1Oc1nc(Nc2ccc(F)cc2)nc(N(C)C)n1 (stereo unspecified),65.7%,51.3%,47%,31.8%,7.4% (active),6.9% (active),29.1%,44.9%,-17.8% (active)
c1n[nH]cc1-c1nc2ccc3cn[nH]c3c2c2c1CCCC2,74.7%,97.1%,94.8%,109%,78.7%,89.5%,104%,96.4%,78.5%
Cc1cccc(-c2ccccc2Oc2ccc3nnc(Cl)n3n2)c1,111%,99.8%,105%,101%,95%,104%,105%,106%,98.3%
CCCCNc1ccc2c3c(cccc13)C(=O)N(NCC(O)COc1ccc3c(C)cc(=O)oc3c1)C2=O (stereo unspecified),80.8%,95.8%,72.2%,93.1%,64.6%,91.9%,104%,85.7%,68.8%
